Sampled rows, rich in hits. Any-hit rate of the full collection: about 20%.
Shiga inhibitor = A qHTS for Small Molecule Inhibitors of Shiga Toxin; Vero cells, Shiga toxin protein synthesis inhibition reporter; inhibition, % at 38.7 µM; hit rate 9.2% among 290,000; in the data active = inhibition mostly above about 28%, no sharp cut-off; inactive = mostly below about 43%; also: 0% is about no effect
CHX counter = Cycloheximide Counterscreen for Small Molecule Inhibitors of Shiga Toxin | cell reporter, cycloheximide protein synthesis inhibition counterscreen | hit rate 12% among 300,000 | max response, %; in the data active = max response mostly above about 13%, no sharp cut-off; inactive = mostly below about 14%; also: read at 38.3 µM for the half of the compounds with a filed dose; 0% is about no effect
Pf growth 48h = Primary qHTS for delayed death inhibitors of the malarial parasite plastid, 48 hour incubation; AID 504832, 2011; P. falciparum luciferase growth in erythrocytes, 48 h; Potency, µM (highest dose often 28.7 µM), for the others: at the highest dose activity change, negative = inhibition, actives largely listed as inhibitors; hit rate 5.9% among 310,000; also: potency is read from the fitted curve at half-maximal effect; % is scaled to controls: 0 for no effect and ±100 for the full control effect
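Cell-based growth assay: transgenic P. falciparum expressing firefly luciferase, cultured in red cells within RPMI 1640 containing 0.5% w/v Albumax, 24 mM bicarbonate and gentamycin. A drop in luciferase activity indicates inhibition.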
HCMV antiviral = qHTS Assay for inhibitors of the human cytomegalovirus (HCMV); activity change, negative = inhibition, % at 57.5 µM; HFF cells, HCMV-luciferase reporter, 72 h; hits give low values; AID 1259415, 2018; hit rate 4.5% among 410,000; in the data active = activity change below about -60%; inconclusive = no clear call, values can overlap the other calls; inactive = above about -39%; also: % is scaled to controls: 0 for no effect and ±100 for the full control effect
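Two-dose cell screen: HFF monolayers treated with compounds and infected with luciferase-expressing HCMV at 1 PFU/cell, 72 h at 37C, then lysed for luciferase measurement.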
Pf growth 96h = Primary qHTS for delayed death inhibitors of the malarial parasite plastid, 96 hour incubation; P. falciparum luciferase reporter growth, 96 h; Potency, µM (top dose mostly 28.7 µM), without a hit: at the highest dose activity change, negative = inhibition, hits mostly inhibitors; hit rate 6.9% among 320,000; also: potency is read from the fitted curve at half-maximal effect; % is scaled to controls: 0 for no effect and ±100 for the full control effect
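Two parasite generations (96 h, 37 C, 5% CO2) of compound exposure in infected erythrocytes (0.05% parasitemia, 2% hematocrit). Luciferase-reporter P. falciparum; decreased luminescence indicates inhibited growth, aimed at apicoplast-acting delayed death.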
Numbers without * were called inactive; i = inactive; ? = inconclusive; / = no result shown; [ ] = another dose, or the depositor's remark. Unless noted, calls follow the shape of the dose curve; as a rule, active = well fitted inhibition curve with a large enough effect; inconclusive = small, poorly fitted or top-dose-only effect, or another doubt; inactive = no such curve, though single readings can be large or run the other way.

SMILES | Shiga inhibitor | CHX counter | Pf growth 48h | HCMV antiviral | Pf growth 96h
CC(=O)C1=C(C)NC(SCC(=O)c2ccc(C)cc2)=C(C#N)C1c1ccco1 (stereo not drawn) | 16 | 12 | 9.3µM* | / | 6.6µM*
COc1ccc(N(CC(=O)N2c3ccccc3CC2C)S(=O)(=O)c2c(C)noc2C)cc1 (stereo not drawn) | 13 | -1 | 12µM* | 8 | -21%
CCc1ccccc1-n1c(SCC(=O)Nc2ccc(C)cc2)nc2n[nH]c(C)c2c1=N | / | / | / | -69* | /
Clc1ccc(-c2nc(-c3cnccn3)no2)cc1 | 59* | 30* | 213% | 95 | 289%
Cc1ccc(-n2ncc3c2CCCC3NC(=O)CCCN2CCCCC2=O)cc1C (stereo not drawn) | 6 | 14 | -6% | 6 | 13µM*
CCOc1ccc(CN2CCNC(=O)C2CC(=O)NCc2csc(C)n2)cc1 (stereo not drawn) | -6 | 0 | -3% | 12 | 3.3µM*
CC1=NN(C(C#N)c2ccccc2C)C(C)(C)C1 (stereo not drawn) | 13 | -3 | -14%[5.75 µM] | -65* | -2%
Cc1ccccc1OCCOC(=O)c1c(-c2ccccc2)noc1C | -5 | 1 | 12µM* | 4 | ?
Cc1noc(C)c1COc1ccccc1C(=O)NCCOc1ccccc1F | / | / | -11% | 2 | -38%
CN(C)S(=O)(=O)N1CCC(n2nccc2NC(=O)CCc2ccccc2)CC1 | -2 | 2 | 9% | 22 | 25%
Cc1cccc(OCC(=O)O/N=C(\N)Cc2cccs2)c1 | -6 | -4 | -2% | 6 | 41%
CC(C)C(=O)Nc1ccc(N2CCN(c3ccc(F)cc3)CC2)cc1 | -2 | 0 | 37% | 5 | 3%
Nc1nc(SCC(=O)Nc2ccc(OCc3ccccc3)cc2)n[nH]1 | 58* | 28* | 19% | -9 | 11%
CCNC(=S)N/N=C/c1cccc(C)c1 | 56* | 37* | -25% | -25 | 90%
COc1ccc(-c2csc(NC(=O)CSc3n[nH]c(C)n3)n2)cc1 | 108* | 31* | 20% | 2 | 0%
O=C(/C=C/c1cccc(F)c1)N1CCN(c2ccccn2)CC1 | 43* | 22* | 20% | 7 | -4%
Cc1ccc(Cl)cc1N1CCN(C(=O)c2cc3c(=O)n(C)c4ccccc4c3n2C)CC1 | -6 | -5 | / | -79* | 54%
COc1ccc(-c2c(-c3ccccc3)c(C(=O)C(=O)NCCCN(C)C)n3ccc4cc(OC)c(OC)cc4c23)cc1OC | -10 | -7 | / | -96* | 2.9µM*
CS(=O)(=O)N(CC(=O)N1CCN(c2ccccc2)CC1)c1cc(C(F)(F)F)ccc1Cl | -6 | 0 | -17% | 33 | /
Cc1ccc(NC2=NCC(=O)N2Cc2cccs2)cc1C | 24 | 29* | -13% | 32 | ?
C(=C\c1ccncc1)/c1ccccc1 | 34 | 36* | ? | 0 | ?
O=C(CSc1n[nH]c(-c2ccccc2)n1)c1ccc(O)c(O)c1 | -2 | 3 | 13% | 25 | ?
Cc1sc(NC(=O)c2ccco2)c(CN2CCN(c3ccccn3)CC2)c1C | 54 | 32* | 9.3µM* | / | 8%
CC1=CC(C)=Nc2ccccc2N1 | 62* | 45* | / | 68 | 69%
C/C(CC(=O)Nc1cccc2c1CCCC2)=N\NC(=O)c1ccccc1N | 116* | 31* | ? | 86 | 11%
SMILES | Shiga inhibitor | CHX counter | Pf growth 48h | HCMV antiviral | Pf growth 96h
C/C(CC(=O)Nc1ccc(C)c(Cl)c1)=N\NC(=O)c1ccco1 | 94* | 45* | 14% | 10 | 15%
CC(=O)Nc1ccc(NC(=O)/C=C/c2ccc(Cl)cc2)cc1 | 26* | 30* | 33% | 13 | ?
O=[N+]([O-])c1cc(C(F)(F)F)ccc1NC1CCN(Cc2ccccc2)C1 (stereo not drawn) | -17 | -1 | -8% | 20 | ?
COc1ccc([C@H]2CC(=O)C=C(c3ccc(OC)nc3)C2)cc1 | / | / | 21% | 8 | ?
Cc1cccc(-n2ncc3c(NNC(=O)c4ccccc4Cl)ncnc32)c1 | / | / | / | -35 | /
COc1ccc(CCNC(=O)C(=O)NCC2CCCN2S(=O)(=O)c2ccccc2)cc1 (stereo not drawn) | / | / | -38% | -7 | 12µM*
CCCNS(=O)(=O)c1cc(-c2nn3c(C)nnc3c3ccccc23)ccc1C | / | / | / | -19 | /
O=C(NCc1ccco1)c1n[nH]c(=O)c2ccccc12 | 17 | 6 | / | -5 | 22%
c1ccc(-c2cn(C[C@H]3CC[C@@H]([C@@H]4CC[C@H](Cn5cc(-c6ccccc6)nn5)O4)O3)nn2)cc1 | 7 | -2 | ? | 0 | ?
Cc1cn(CCC(=O)Nc2ccccc2N2CCOCC2)c2ccccc12 | 75* | 50* | -5% | 121 | ?
COc1cc(NC(=O)Nc2cccc(C(C)=O)c2)cc(OC)c1OC | 13 | -1 | -6% | 36 | 39%
c1ccc(OCCNc2ccn3nc(-c4ccc(OCCN5CCOCC5)cc4)cc3n2)cc1 | / | / | / | 2 | /
COc1ccc(-c2c(-c3ccc4c(c3)OCO4)c3ccccc3n2C)cc1 | / | / | / | -39 | /
Cc1noc(C)c1COc1ccc(C(=O)NCCc2ccc(F)cc2)cc1 | / | / | ? | -19 | ?
CC1CCC(=NNC(=O)Cc2ccccc2)CC1 (stereo not drawn) | 9 | 14* | ? | -35 | ?
Cc1nc(N)sc1N=Nc1ccc(Br)cc1 | 127* | 65* | / | 124 | 141%
COC(=O)CC1C(=O)NCCN1C(=S)Nc1cccc(C)c1 (stereo not drawn) | -10 | -4 | 0% | 2 | 13%
Cc1ccc2nc(-c3ccncc3)c(NC3CCCCC3)n2c1 | -6 | -1 | 0% | -10 | 2%
CCCn1c(C)cc(C(=O)COC(=O)c2ccc[nH]c2=O)c1C | 45* | 29* | 86% | -16 | 73%
CCOc1ccc(NC(=O)C(CC(=O)O)Cc2ccc(Br)cc2)cc1 (stereo not drawn) | -7 | -2 | 3% | 1 | 9.3µM*
COc1ccc(NC(=O)N(C)C[C@@H]2Oc3cc(C#CCN(C)C)ccc3S(=O)(=O)N([C@H](C)CO)C[C@H]2C)cc1 | / | / | / | -5 | /
COc1ccc(S(=O)(=O)NCc2nc(-c3ccccc3)no2)cc1 | / | / | / | -3 | /
Nc1cc(=O)[nH]c(=O)n1-c1cccc(F)c1 | -10 | -2 | 15% | -84* | 37%
COc1cc2ccnc(C=NO)c2cc1OC | / | / | / | -22 | /
O=C(Nc1ccc2c(c1)OCO2)c1ccc(Cl)s1 | 81* | 78* | / | 61 | 170%
O=C(NCc1cccnc1)/C(=C/c1ccccc1)NC(=O)c1ccccc1 | -14 | -4 | 3% | -37 | -3%

Screens deposited in PubChem by National Center for Advancing Translational Sciences (NCATS).
